# Bioassay records: PubChem, National Center for Advancing Translational Sciences (NCATS)
# Shiga toxin inh = Shiga toxin inhibition | Vero cells, Shiga toxin protein synthesis inhibition reporter | inhibition, % at 38.7 µM | 290,000 compounds, 9.2% hits; in the data active = inhibition mostly above about 28%, no sharp cut-off; inactive = mostly below about 43%; also: 0% is about no effect
# Cycloheximide cs = counter-screen hit for Shiga toxin inhibitors, cycloheximide; max response, %; 300,000 compounds, 12% hits; cell reporter, cycloheximide protein synthesis inhibition counterscreen; in the data active = max response mostly above about 13%, no sharp cut-off; inactive = mostly below about 14%; also: read at 38.3 µM for the half of the compounds with a filed dose; 0% is about no effect
# TbPYK inhibitor = blocks Trypanosoma brucei pyruvate kinase; AID 624173; Potency, µM (highest dose often 76.8 µM), for inactives: at the top dose activity, negative = inhibition, actives largely listed as inhibitors; TbPYK enzyme, Kinase-Glo Plus ATP luminescence, 45 min; Q57TT1; 410,000 compounds, 0.12% hits; active = well fitted curve in the direction sought with a large enough effect; an effect the other way counts as inactive or inconclusive; also: potency is read from the fitted curve at half-maximal effect; % is scaled to controls: 0 for no effect and ±100 for the full control effect; nearly all actives have a fitted effect of over 50% in size
#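 Quantitative HTS: titrated library compounds versus trypanosomal pyruvate kinase in TEA buffer (pH 7.2) containing KCl, MgCl2, BSA and Tween-20. Reactions were initiated with ADP, 130 uM final. Kinase-Glo Plus luminescence was read after 45 min at RT.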
# SARS PLpro yeast = inhibitors of SARS-CoV papain-like protease in yeast; 330,000 compounds, 0.19% hits; S. cerevisiae expressing SARS-CoV PLpro, growth rescue; Potency, µM (highest dose often 32.9 µM), for the others: at the highest dose activity, positive = growth rescue, hits mostly activators; also: potency is read from the fitted curve at half-maximal effect; 0% is about no effect; nearly all actives have a fitted effect of over 55% in size
# LmPK inhibitor = LmPK (Leishmania mexicana) enzyme inhibition | 290,000 compounds, 0.37% hits | Q27686 | Potency, µM (series often up to 57.5 µM), inactives show top-dose activity change, negative = inhibition, most hits filed as inhibitors | purified LmPK, Kinase-Glo ATP luminescence, 1 h; active = well fitted curve in the direction sought with a large enough effect; an effect the other way counts as inactive or inconclusive; also: potency is read from the fitted curve at half-maximal effect; % is scaled to controls: 0 for no effect and ±100 for the full control effect
# Target sequence (Q27686 whole entry, looked up): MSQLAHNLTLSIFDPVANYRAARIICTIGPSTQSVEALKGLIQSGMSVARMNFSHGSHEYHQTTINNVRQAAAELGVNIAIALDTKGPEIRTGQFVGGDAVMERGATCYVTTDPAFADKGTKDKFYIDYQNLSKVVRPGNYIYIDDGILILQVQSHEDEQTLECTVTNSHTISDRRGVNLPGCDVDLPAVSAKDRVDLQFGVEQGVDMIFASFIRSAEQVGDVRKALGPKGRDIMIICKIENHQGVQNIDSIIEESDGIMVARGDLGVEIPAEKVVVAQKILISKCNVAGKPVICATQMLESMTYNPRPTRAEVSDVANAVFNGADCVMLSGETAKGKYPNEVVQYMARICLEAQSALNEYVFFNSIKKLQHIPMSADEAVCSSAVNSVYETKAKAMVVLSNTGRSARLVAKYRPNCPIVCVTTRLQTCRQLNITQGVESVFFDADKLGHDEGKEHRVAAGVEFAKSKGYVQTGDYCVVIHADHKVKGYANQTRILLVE
#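 ATP generated from ADP (0.1 mM) and PEP (0.5 mM) by 0.1 nM LmPK over 1 h at room temperature (pH 7.2 imidazole buffer) was detected by coupled luciferase luminescence. Values were normalized to uninhibited and no-enzyme wells.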
# NS1 function inh = influenza NS1 inhibition. AID 2326. Potency, µM (titrated, usually from 46.1 µM), without a hit: top-dose activity, positive = more growth. 270,000 compounds, 0.4% hits; also: potency is read from the fitted curve at half-maximal effect; actives are rising curves; nearly all actives have a fitted effect of over 50% in size
#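 S. cerevisiae expressing influenza A NS1, grown in glucose, washed, then diluted 1:100 into pH 6.0 -URA galactose medium with 23 nl compound. Growth recovery read as OD600; NS1-free strain serves as control.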
# An asterisk follows results filed as active; u = inconclusive; x = no result given; + = active, no number; [ ] = remark or other dose. The full list was thinned out, with hits kept by preference. Unless noted, calls follow the shape of the full dose curve.
SMILES,Shiga toxin inh,Cycloheximide cs,TbPYK inhibitor,SARS PLpro yeast,LmPK inhibitor,NS1 function inh
CCCc1nc(-c2cc3ccc(C)cc3[nH]c2=O)no1,59.4*,23.0*,-4.9%,-0.6%,-3.4%,-2.2%
O=c1c2cc(-c3ccccc3)sc2ncn1/N=C/c1ccco1,83.2,36.8*,5.0%,-9.7%,-4.5%,-52.8%
O=C(CCSc1ccccc1)NCC1CCCO1 (centres undefined),63.4*,29.4*,-3.9%,3.4%,-1.3%,-11.4%
Cc1ccccc1OCC(=O)NC(C)c1ccccc1 (centres undefined),-9.0,-4.7,5.2%,0.8%,1.1%,-5.4%
Cc1ccnc(NC(=O)C2CCN(S(=O)(=O)c3ccc(C)c(C)c3)CC2)c1,x,x,1.0%,2.3%,x,x
Cc1nn2c(-c3cccc(NC(=O)CN4CCOCC4)c3)nnc2c2ccccc12,x,x,5.2%,x,x,4.2%
CCc1cc(C(=O)Cc2nc3ccccc3[nH]2)c(O)cc1O,142.6*,39.6*,-12.6%,1.1%,-0.2%,-4.0%
COC(=O)[C@@H]1CCCN1C(=O)CCc1nnc(CCc2c[nH]c3ccccc23)o1,48.1*,47.5*,-4.0%,-3.8%,7.6%,-33.1%
CCCCOC(=O)N1CCOCCOCCN(C(=O)OCCCC)CCOCCOCC1,-13.2,1.4,-11.8%,-2.1%,-2.1%,3.0%
CCCCCCOc1ccc(/C(N)=N/O)cc1,61.4*,44.1*,-0.7%,2.0%,0.1%,-50.5%
Cc1ccc(S(=O)(=O)C2(C(=O)Nc3ccc(Br)cc3)CC2)cc1,46.0,31.6*,4.7%,-1.4%,1.0%,x
O=C(Nc1ccc2c(c1)OCO2)c1cnn2cccnc12,73.9*,48.9*,-8.8%,-3.6%,-18.4%,-0.1%
Cc1csc(NC(=O)CSC2=NCCS2)n1,18.8,37.3*,0.6%,5.0%,-1.2%,9.0%
CCCC(=O)Nc1nc2ccc(OC)cc2s1,104.0*,74.8*,0.5%,-20.6%,-6.2%,-4.9%
O=C(/C=C/c1ccccc1)NCCOc1ccccc1,76.8*,39.4*,-10.1%,1.0%,-0.5%,-11.3%
CC(C)Cn1c(SCC(=O)NC2CC2)nc2ccccc21,x,x,-17.8%,x,x,x
CC1(C)Oc2ccc(NC(=O)c3ccco3)cc2O1,90.8*,31.6*,4.5%,-14.2%,-23.1%,-28.8%
CCc1cccc(Oc2nn[nH]n2)c1,2.9,4.0,0.3%,7.8%,-4.3%,0.4%
Cc1cccc(CNC(=O)c2ccc3oc(=O)n(Cc4ccccc4)c3c2)c1,x,x,0.1%,x,x,x
Cc1cn([C@H]2C[C@H](O)[C@@H](CNC(=O)[C@H](N)C3CC3)O2)c(=O)[nH]c1=O,x,x,-12.3%,x,x,x
O=C(COc1cccc2cccnc12)Nc1nccs1,53.0*,33.5*,0.6%,5.8%,-6.5%,u
CC(C)(C)c1ccc(/C=N/N2CCN(c3ccccn3)CC2)cc1,21.1,8.7,-4.0%,0.2%,1.2%,-5.1%
COc1cccc(C(=O)Nc2ccc(NC(=O)C(C)(C)C)cn2)c1,41.1*,12.0*,-4.8%,-5.9%,u,-2.2%
NCCO/C=C/[C@H](N)C(=O)O,x,x,2.0%,x,x,x
CSc1nc(Sc2ccc(Cl)cc2)c2ccccc2n1,-10.9,0.6,0.1%,5.1%,4.2%,16.2%
SMILES,Shiga toxin inh,Cycloheximide cs,TbPYK inhibitor,SARS PLpro yeast,LmPK inhibitor,NS1 function inh
CCCCn1c(N)c(N(CCOC)C(=O)CN(C)S(=O)(=O)c2ccc(C)cc2)c(=O)[nH]c1=O,x,x,-3.1%,4.4%,x,x
Cc1cccc(C)c1NC(=O)c1ccc([N+](=O)[O-])s1,-4.9,-2.3,-23.6%,-47.1%,-2.2%,-42.9%
Cc1cccc(C=Nc2ccc3c4c(cccc24)CC3)c1O,-3.5,-0.8,0.3%,u,-1.4%,27.9%
Brc1ccc(-c2csc(N3CCOCC3)n2)cc1,136.2*,62.6*,u,-0.5%,-1.1%,x
Clc1ccc(-c2nc3nc4ccccc4nc3n2Cc2ccco2)cc1,82.3*,52.2*,5.1%,-10.8%,12.7%,-10.4%
COC(=O)C1CCCCN1C(=O)CCc1nnc(CCc2c[nH]c3ccccc23)o1 (centres undefined),40.0,-1.6,-1.3%,0.6%,-0.2%,1.9%
COc1ccc(NC2CCCN(C(=O)CCCN3CCCCC3=O)C2)cc1 (centres undefined),-1.5,-2.5,-0.9%,-4.0%,-3.5%,1.2%
CCOC(=O)c1c(C)oc2c1c(/C=N/c1ccccn1)c(O)c1ccccc12,x,x,x,x,x,25.2%
COc1cc(C(=O)Nc2ccc(N(C)C)cc2)cc(OC)c1OC,58.2*,24.5*,-12.0%,-7.9%,-1.0%,-2.8%
CCn1cnc2cc(NCc3ccc(C)cc3)ccc21,89.9*,60.0*,-22.1%,-1.0%,-12.9%,-19.2%
CC(C)CC(=O)N/C(N)=N/c1nc2ccccc2o1,103.0*,51.1*,1.2%,-0.5%,4.2%,-2.8%
COC(=O)CC1C(=O)NCCN1C(=O)c1ccccc1 (centres undefined),-12.2,-3.3,0.5%,-4.2%,-11.1%,1.3%
CCOC(=O)C1CCN(Cc2cc(=O)oc3cc(C)ccc23)CC1,28.8,7.6,-6.6%,0.0%,-0.6%,0.9%
Cc1nc(SCC(=O)Nc2ccc(OCc3ccccc3)cc2)n[nH]1,58.0*,24.3*,-0.2%,0.3%,0.1%,2.9%
CSc1ccccc1OCc1cc(C(=O)N2CCC(Oc3cccnc3)CC2)no1,95.4*,41.9*,x,x,3.2%,-58.1%
O=C(Nc1ccc(F)cc1)c1ccc2nc[nH]c2c1,45.9*,29.8*,-6.7%,0.6%,-9.0%,x
C(=N\N1CCN(c2ccccn2)CC1)/c1ccccn1,36.7*,49.2*,-7.9%,-1.9%,-17.0%,-4.4%
COC(=O)C1=C(C)N(c2cccc(OC)c2)C(=O)/C1=C\c1ccco1,35.6,17.4*,11.0%,17.4%,-1.7%,-5.8%
COc1ccc(-c2noc(-c3ccc4c(c3)OCO4)n2)cc1,17.6,14.1*,-1.6%,4.6%,-3.9%,2.2%
CSCC[C@H](NC(=O)[C@H](CC(C)C)NC(=O)CCNC(=O)[C@@H](NC(=O)[C@H](Cc1ccccc1)NC(=O)[C@H](CO)NC(=O)[C@@H](N)CC(=O)O)C(C)C)C(N)=O,0.3,-6.1,x,x,x,x
Cc1ccc(Cc2c(C)nc3c(-c4ccccc4)c(C)[nH]n3c2=O)cc1,x,x,-0.4%,x,x,x
Cc1oc2cc3c(C(=O)N4CCCCC4)c(C)oc3cc2c1C(=O)N1CCCCC1,72.9,53.4*,1.6%,6.0%,5.9%,-4.8%
Cc1noc(C)c1S(=O)(=O)N(CC(=O)NCCc1ccc(Cl)cc1)c1ccc(C(C)C)cc1,x,x,4.0%,x,x,x
O=C(CSC1=NCCS1)Nc1nc2c(s1)CCCC2,99.2*,38.7*,0.0%,4.5%,0.7%,u
CC1CN=C(Nc2ccccc2)S1 (centres undefined),7.8,9.2,-4.6%,6.4%,1.3%,8.2%
CCS(=O)(=O)c1ccccc1C(=O)Nc1ccc(-c2nc3ccccc3s2)cc1,x,x,-0.4%,x,x,x
